Data from the supplement of paper PMC8728848.
This excerpt belongs to a sample that is enriched for the strongest signals.

How the values were obtained:
Assay in all cases: glycan array binding signal (z-score within array); higher = stronger binding
Settings in all cases: glycan notation: IUPAC condensed, linker removed
Fuc(a1-2)Gal(b1-3)GalNAc = molecular target: Fuc(a1-2)Gal(b1-3)GalNAc
Method in brief: (§1)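 Columns mapping to the same glycan were averaged after glycan names were converted to IUPAC-condensed notation. The data come from 3228 arrays in the Consortium for Functional Glycomics database, limited to those with an available protein sequence. Binding is reported as a within-array Z-score averaged across arrays of one protein sequence and across linkers.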

[1] = molecular target: Fuc(a1-2)Gal(b1-3)GalNAc(b1-4)[Neu5Ac(a2-3)]Gal(b1-4)Glc
Method in brief: as §1

[2] = molecular target: Fuc(a1-2)Gal(b1-3)GlcNAc(b1-3)[Neu5Ac(a2-6)Gal(b1-4)GlcNAc(b1-6)]Gal(b1-4)Glc
Method in brief: as §1

[3] = molecular target: Fuc(a1-2)Gal(b1-4)GlcNAc(b1-3)Gal(b1-4)GlcNAc(b1-3)Gal(b1-4)GlcNAc
Method in brief: as §1

[4] = molecular target: Fuc(a1-2)Gal(b1-4)GlcNAc(b1-3)[Fuc(a1-2)Gal(b1-4)GlcNAc(b1-6)]GalNAc
Method in brief: as §1

[5] = molecular target: Fuc(a1-2)Gal(b1-4)[Fuc(a1-3)]GlcNAc(b1-3)GalNAc
Method in brief: as §1

[6] = molecular target: Fuc(a1-2)Gal6S(b1-4)GlcNAc
Method in brief: as §1

Fuc(a1-2)[Gal(a1-3)]Gal = molecular target: Fuc(a1-2)[Gal(a1-3)]Gal
Method in brief: as §1

[7] = molecular target: Fuc(a1-2)[Gal(a1-3)]Gal(b1-4)GlcNAc(b1-2)Man(a1-3)[Fuc(a1-2)[Gal(a1-3)]Gal(b1-4)GlcNAc(b1-2)Man(a1-6)]Man(b1-4)GlcNAc(b1-4)[Fuc(a1-6)]GlcNAc
Method in brief: as §1

[8] = molecular target: Fuc(a1-2)[Gal(a1-3)]Gal(b1-4)GlcNAc(b1-3)[Fuc(a1-2)[Gal(a1-3)]Gal(b1-4)GlcNAc(b1-6)]GalNAc
Method in brief: as §1

[9] = molecular target: Fuc(a1-2)[GalNAc(a1-4)]Gal(b1-4)GlcNAc
Method in brief: as §1

[10] = molecular target: Fuc(a1-3)[Gal(b1-4)]GlcNAc(b1-3)GalNAc
Method in brief: as §1

[11] = molecular target: Gal(a1-3)Gal(b1-4)[Fuc(a1-3)]GlcNAc
Method in brief: as §1

Gal(b1-3)Gal = molecular target: Gal(b1-3)Gal
Method in brief: as §1

Gal(b1-3)Gal(b1-4)GlcNAc = molecular target: Gal(b1-3)Gal(b1-4)GlcNAc
Method in brief: as §1

[12] = molecular target: Gal(b1-3)GalNAc(a1-3)[Fuc(a1-2)]Gal(b1-4)Glc
Method in brief: as §1

[13] = molecular target: Gal(b1-3)GalNAc(a1-3)[Fuc(a1-2)]Gal(b1-4)GlcNAc
Method in brief: as §1

Gal(b1-3)GalNAc(b1-3)Gal = molecular target: Gal(b1-3)GalNAc(b1-3)Gal
Method in brief: as §1

[14] = molecular target: Gal(b1-3)GalNAc(b1-3)Gal(a1-4)Gal(b1-4)Glc
Method in brief: as §1

[15] = molecular target: Gal(b1-3)GalNAc(b1-4)Gal(b1-4)Glc
Method in brief: as §1

[16] = molecular target: Gal(b1-3)GalNAc(b1-4)[Neu5Ac(a2-3)]Gal(b1-4)Glc
Method in brief: as §1

Gal(b1-3)GlcNAc = molecular target: Gal(b1-3)GlcNAc
Method in brief: as §1

[17] = molecular target: Gal(b1-3)GlcNAc(b1-3)Gal(b1-3)GlcNAc
Method in brief: as §1

[18] = molecular target: Gal(b1-3)[GlcNAc(b1-6)]GalNAc
Method in brief: as §1

[19] = molecular target: Gal(b1-3)[Neu5Ac(a2-6)]GalNAc
Method in brief: as §1

Gal(b1-4)Glc = molecular target: Gal(b1-4)Glc
Method in brief: as §1

[20] = molecular target: Gal(b1-4)GlcNAc(b1-3)Gal(b1-3)GlcNAc
Method in brief: as §1

[21] = molecular target: Gal(b1-4)GlcNAc(b1-3)Gal(b1-4)GlcNAc(b1-3)Gal(b1-4)GlcNAc(b1-3)Gal(b1-4)GlcNAc(b1-3)Gal(b1-4)GlcNAc(b1-2)[Gal(b1-4)GlcNAc(b1-3)Gal(b1-4)GlcNAc(b1-3)Gal(b1-4)GlcNAc(b1-3)Gal(b1-4)GlcNAc(b1-3)Gal(b1-4)GlcNAc(b1-6)]Man(a1-6)[Gal(b1-4)GlcNAc(b1-3)Gal(b1-4)GlcNAc(b1-3)Gal(b1-4)GlcNAc(b1-3)Gal(b1-4)GlcNAc(b1-3)Gal(b1-4)GlcNAc(b1-2)Man(a1-3)]Man(b1-4)GlcNAc(b1-4)[Fuc(a1-6)]GlcNAc
Method in brief: as §1

[22] = molecular target: Gal(b1-4)GlcNAc(b1-3)[Gal(b1-4)GlcNAc(b1-6)]GalNAc
Method in brief: as §1

[23] = molecular target: Gal(b1-4)GlcNAc(b1-6)Gal(b1-4)GlcNAc
Method in brief: as §1

[24] = molecular target: Gal(b1-4)GlcNAc(b1-6)[Gal(b1-3)]GlcNAc
Method in brief: as §1

Gal6P(b1-4)GlcNAc = molecular target: Gal6P(b1-4)GlcNAc
Method in brief: as §1

GalNAc(b1-3)Gal = molecular target: GalNAc(b1-3)Gal
Method in brief: as §1

[25] = molecular target: GalNAc(b1-3)Gal(a1-4)Gal(b1-4)GlcNAc
Method in brief: as §1

GalNAc(b1-4)Gal(b1-4)Glc = molecular target: GalNAc(b1-4)Gal(b1-4)Glc
Method in brief: as §1

[26] = molecular target: GlcNAc(a1-4)Gal(b1-4)GlcNAc(b1-3)Gal(b1-4)Glc
Method in brief: as §1

[27] = molecular target: GlcNAc(a1-4)Gal(b1-4)GlcNAc(b1-3)Gal(b1-4)GlcNAc(b1-3)Gal(b1-4)GlcNAc
Method in brief: as §1

[28] = molecular target: GlcNAc(b1-2)Gal(b1-3)GalNAc
Method in brief: as §1

[29] = molecular target: GlcNAc(b1-2)Man(a1-3)[GlcNAc(b1-2)Man(a1-6)]Man(b1-4)GlcNAc(b1-4)[Fuc(a1-6)]GlcNAc
Method in brief: as §1

GlcNAc(b1-3)Fuc = molecular target: GlcNAc(b1-3)Fuc
Method in brief: as §1

[30] = molecular target: GlcNAc(b1-3)Gal(b1-4)GlcNAc(b1-3)[GlcNAc(b1-3)Gal(b1-4)GlcNAc(b1-3)]GalNAc
Method in brief: as §1

GlcNAc(b1-3)Man = molecular target: GlcNAc(b1-3)Man
Method in brief: as §1

GlcNAc(b1-4)GlcNAc = molecular target: GlcNAc(b1-4)GlcNAc
Method in brief: as §1

[31] = molecular target: Neu5Ac(a2-3)Gal(b1-3)GalNAc(b1-4)[Neu5Ac(a2-8)Neu5Ac(a2-3)]Gal(b1-4)Glc
Method in brief: as §1

[32] = molecular target: Neu5Ac(a2-3)Gal(b1-3)GlcNAc(b1-3)Gal(b1-3)GlcNAc
Method in brief: as §1

[33] = molecular target: Neu5Ac(a2-3)Gal(b1-3)GlcNAc(b1-3)GalNAc
Method in brief: as §1

[34] = molecular target: Neu5Ac(a2-3)Gal(b1-3)[Fuc(a1-4)]GlcNAc(b1-3)Gal(b1-3)[Fuc(a1-4)]GlcNAc
Method in brief: as §1

[35] = molecular target: Neu5Ac(a2-3)Gal(b1-3)]Neu5Ac(a2-3)Gal(b1-4)]GlcNAc
Method in brief: as §1

Neu5Ac(a2-3)Gal(b1-4)Glc = molecular target: Neu5Ac(a2-3)Gal(b1-4)Glc
Method in brief: as §1

[36] = molecular target: Neu5Ac(a2-3)Gal(b1-4)[Fuc(a1-3)]GlcNAc(b1-3)Gal(b1-4)GlcNAc
Method in brief: as §1

Neu5Ac(a2-6)Gal = molecular target: Neu5Ac(a2-6)Gal
Method in brief: as §1

[37] = molecular target: Neu5Ac(a2-6)Gal(b1-4)GlcNAc(b1-2)[Neu5Ac(a2-6)Gal(b1-4)GlcNAc(b1-4)]Man(a1-3)[GlcNAc(b1-4)][Neu5Ac(a2-6)Gal(b1-4)GlcNAc(b1-2)[Neu5Ac(a2-6)Gal(b1-4)GlcNAc(b1-6)]Man(a1-6)]Man(b1-4)GlcNAc(b1-4)GlcNAc
Method in brief: as §1

[38] = molecular target: Neu5Ac(a2-6)Gal(b1-4)GlcNAc(b1-3)Gal(b1-4)GlcNAc
Method in brief: as §1

[39] = molecular target: Neu5Ac(a2-6)Gal(b1-4)GlcNAc(b1-6)[Gal(b1-3)]GalNAc
Method in brief: as §1

[40] = molecular target: Neu5Ac(a2-6)Gal(b1-4)GlcNAc6S
Method in brief: as §1

[41] = molecular target: Neu5Ac(a2-8)Neu5Ac(a2-8)Neu5Ac(a2-3)[Gal(b1-3)GalNAc(b1-4)]Gal(b1-4)Glc
Method in brief: as §1

[42] = molecular target: Neu5Ac(a2-8)Neu5Gc(a2-3)Gal(b1-4)GlcNAc
Method in brief: as §1

B1: Epa7 (Candida glabrata), Q6DTM6_CANGB (protein)
chain: MGSSHHHHHHSSGLVPRGSHMKDDYSSFLSNNNLGWTDPTEFPLGCSPNVTTPKNGLSMELYSYDLRKNGSYPCWDAAYLDPNYPRTGYKSHRLLAKVDGVTGNINFYYHATKGCTPEIDHLPASYNYPKPLTMTNFTMLLYGYFKPKVTGYHTFTISADDLLFVNFGAGNAFDCCKRESSADDFGNYQAYAVWGSQTAKDDLTVHLDAGLYYPIRIFFNNREYDAELSLTLKTESDSNPVIDFSDYFYSFDDTKDGCPGLVSYDTS
glycan array binding signal (z-score) (Fuc(a1-2)Gal(b1-3)GalNAc): -0.169 | glycan array binding signal (z-score) [1]: -0.072 | glycan array binding signal (z-score) [2]: -0.206 | glycan array binding signal (z-score) [3]: -0.253 | glycan array binding signal (z-score) [4]: -0.209 | glycan array binding signal (z-score) [5]: -0.027 | glycan array binding signal (z-score) [6]: -0.285 | glycan array binding signal (z-score) (Fuc(a1-2)[Gal(a1-3)]Gal): -0.213 | glycan array binding signal (z-score) [7]: -0.241 | glycan array binding signal (z-score) [8]: -0.208 | glycan array binding signal (z-score) [9]: -0.256 | glycan array binding signal (z-score) [10]: -0.19 | glycan array binding signal (z-score) [11]: -0.201 | glycan array binding signal (z-score) (Gal(b1-3)Gal): 2.85 | glycan array binding signal (z-score) (Gal(b1-3)Gal(b1-4)GlcNAc): 5.79 | glycan array binding signal (z-score) [12]: 5.79 | glycan array binding signal (z-score) [13]: 5.59 | glycan array binding signal (z-score) (Gal(b1-3)GalNAc(b1-3)Gal): 11 | glycan array binding signal (z-score) [14]: 4.75 | glycan array binding signal (z-score) [15]: 7.99 | glycan array binding signal (z-score) [16]: 4.82 | glycan array binding signal (z-score) (Gal(b1-3)GlcNAc): -0.104 | glycan array binding signal (z-score) [17]: -0.207 | glycan array binding signal (z-score) [18]: 1.21 | glycan array binding signal (z-score) [19]: 4.18 | glycan array binding signal (z-score) (Gal(b1-4)Glc): -0.199 | glycan array binding signal (z-score) [20]: -0.246 | glycan array binding signal (z-score) [21]: 0.068 | glycan array binding signal (z-score) [22]: 5.02 | glycan array binding signal (z-score) [23]: 0.23 | glycan array binding signal (z-score) [24]: 5.53 | glycan array binding signal (z-score) (Gal6P(b1-4)GlcNAc): -0.241 | glycan array binding signal (z-score) (GalNAc(b1-3)Gal): -0.245 | glycan array binding signal (z-score) [25]: -0.251 | glycan array binding signal (z-score) (GalNAc(b1-4)Gal(b1-4)Glc): -0.213 | glycan array binding signal (z-score) [26]: -0.234 | glycan array binding signal (z-score) [27]: -0.237 | glycan array binding signal (z-score) [28]: -0.197 | glycan array binding signal (z-score) [29]: -0.232 | glycan array binding signal (z-score) (GlcNAc(b1-3)Fuc): -0.233 | glycan array binding signal (z-score) [30]: -0.225 | glycan array binding signal (z-score) (GlcNAc(b1-3)Man): -0.232 | glycan array binding signal (z-score) (GlcNAc(b1-4)GlcNAc): -0.23 | glycan array binding signal (z-score) [31]: -0.06 | glycan array binding signal (z-score) [32]: -0.256 | glycan array binding signal (z-score) [33]: -0.21 | glycan array binding signal (z-score) [34]: -0.196 | glycan array binding signal (z-score) [35]: -0.228 | glycan array binding signal (z-score) (Neu5Ac(a2-3)Gal(b1-4)Glc): -0.257 | glycan array binding signal (z-score) [36]: -0.189 | glycan array binding signal (z-score) (Neu5Ac(a2-6)Gal): -0.228 | glycan array binding signal (z-score) [37]: -0.234 | glycan array binding signal (z-score) [38]: -0.258 | glycan array binding signal (z-score) [39]: 1.19 | glycan array binding signal (z-score) [40]: -0.257 | glycan array binding signal (z-score) [41]: 0.014 | glycan array binding signal (z-score) [42]: -0.241
